# USP1-UAF1 inh: blocks the human USP1/UAF1 deubiquitinase complex; O94782; recombinant USP1/UAF1, Ub-Rhodamine cleavage fluorescence; Potency, µM (doses to about 57.1 µM), hits mostly inhibitors; 390,000 compounds, 0.23% hits; AID 743255; note: nearly all actives have a fitted effect of over 60% in size
# Target sequence (O94782 whole entry, looked up): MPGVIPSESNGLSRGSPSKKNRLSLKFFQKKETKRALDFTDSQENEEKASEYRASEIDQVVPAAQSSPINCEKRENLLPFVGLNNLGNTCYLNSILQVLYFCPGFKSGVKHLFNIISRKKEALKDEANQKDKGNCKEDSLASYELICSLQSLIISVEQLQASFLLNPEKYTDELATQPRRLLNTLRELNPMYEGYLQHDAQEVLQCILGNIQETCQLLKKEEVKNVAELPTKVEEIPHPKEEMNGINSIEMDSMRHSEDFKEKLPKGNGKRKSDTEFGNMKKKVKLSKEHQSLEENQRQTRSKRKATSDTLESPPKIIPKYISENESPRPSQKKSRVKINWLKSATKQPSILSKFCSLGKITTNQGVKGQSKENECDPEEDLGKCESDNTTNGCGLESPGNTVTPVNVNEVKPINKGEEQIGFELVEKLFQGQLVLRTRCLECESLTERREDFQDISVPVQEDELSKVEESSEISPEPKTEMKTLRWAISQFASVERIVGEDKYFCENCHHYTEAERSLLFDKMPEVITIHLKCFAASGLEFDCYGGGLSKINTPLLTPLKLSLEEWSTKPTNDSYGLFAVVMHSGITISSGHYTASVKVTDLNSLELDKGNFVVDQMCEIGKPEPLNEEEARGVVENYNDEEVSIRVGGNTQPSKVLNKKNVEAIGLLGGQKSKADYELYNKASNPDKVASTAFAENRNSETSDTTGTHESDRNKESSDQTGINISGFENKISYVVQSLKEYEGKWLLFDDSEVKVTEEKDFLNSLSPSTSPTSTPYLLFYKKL
#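 USP1/UAF1 complex at 1 nM was preincubated with compound for 15 min at room temperature, then Ub-Rho substrate (150nM final) was added. Fluorescence (480/540 nm) was read kinetically, 6 reads every 60 seconds.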
# ATXN2 expr inh: reduces ATXN2 reporter expression in HEK-293 cells. HEK-293 ATXN2-luciferase reporter, luminescence, 24 h. Potency, µM (highest dose often 57 µM), most hits filed as inhibitors. 360,000 compounds, 0.72% hits; note: nearly all actives have a fitted effect of over 55% in size
#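 qHTS (up to 57 uM final) was run with 24 h compound exposure of reporter cells at 37 °C. Each well was multiplexed: SteadyGlo luminescence measured ATXN2-luciferase expression after a fluorogenic Gly-Phe-AFC viability readout (25 uM final).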
# IL-1B inflam inh: blocks inflammasome-driven IL-1 beta release; 360,000 compounds, 4.7% hits; THP-1 LPS/ATP IL-1B secretion, AlphaLISA, 16 h; active compounds read low; activity change, % at 57.5 µM; AID 743279; in the data active = activity change below about -50%; inconclusive = mostly about -30% to -49%
#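 THP-1 cells pretreated 1 hr with compounds (up to 57.5 uM final), then stimulated with LPS (250 ng/mL final) plus ATP (1.25 mM final); secreted IL-1B measured by AlphaLISA after 16 hr, decreased signal indicating inhibition.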
# S2 tox: reduces viability in counter-screen for ATXN expression inhibitors; S2 cells (HEK-293 line with an ATXN2-luciferase reporter) viability, CellTiter-Fluor protease fluorescence, 24 h; Potency, µM (doses to about 56.7 µM), usual class: cytotoxic; 400,000 compounds, 0.49% hits; note: nearly all actives have a fitted effect of over 40% in size
# USP2a block: USP2a (human) protease inhibition; USP2 core, Ub-CHOP2 coupled fluorogenic reporter, 485/531; 330,000 compounds, 0.01% hits; O75604; Potency, µM (top dose mostly 38.3 µM), usual class: inhibitors; AID 463254
#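 Deubiquitinase activity read as fluorescence (485/531 nm) after Ub-CHOP2 cleavage activates the enterokinase reporter on its substrate; USP2 core 10nM, Ub-CHOP2 and substrate 25nM each, 30min compound preincubation then 60min RT; data normalized to NEM, curves fitted.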
# Hits are given with their value; - = inactive; ? = inconclusive; . = no result shown; ! = not active in a repeat; [ ] = dose if it differs, or a comment. Most compounds without a hit are left out; they make up all but 4.8% or so of the library. Unless noted, calls come from the whole dose curve; as a rule, active = well fitted curve in the direction sought with a large enough effect; inconclusive = small, poorly fitted or top-dose-only effect, or another doubt; inactive = no such curve, though single readings can be large; an effect the other way counts as inactive or inconclusive.
SMILES,USP1-UAF1 inh,ATXN2 expr inh,IL-1B inflam inh,S2 tox,USP2a block
COCCN1CC(=O)N(c2cccc(C)c2C)C(c2ccc(Cl)cc2)C1=O (stereo not given),-,-,-,-,-
Cc1ccc(NC(=O)C2CCCN(C(=O)c3ccc(Cl)cc3)C2)cc1C (stereo not given),-,-[11.3 µM],-71,?,-
COc1ccccc1CCNC(=O)Cc1c(C)c2c(O)cc(C)cc2oc1=O,?,-,.,-,.
COc1ccc(Nc2nc(N3CCCC3)c3ccccc3n2)cc1,-,28.2µM,-101.1,?,-
COc1ccc2c(C)c(Cl)c(=O)oc2c1,-,-,-,-,-
O=C(/C=C/c1ccc2ccccc2n1)N1CCN(S(=O)(=O)c2ccc(F)cc2)CC1,-,.,-89,?,-
Nc1ccc(-n2c(N)c(C(=O)NCc3ccc4c(c3)OCO4)c3nc4ccccc4nc32)cc1,-,?,-,-,.
CCOC(=O)N1CCN(C(=O)c2cn(C)c3ccc(S(=O)(=O)N(C)C4CCCCC4)cc3c2=O)CC1,-,.,-,-,-
N#Cc1c(N)nc(SCc2ccncc2)c(C#N)c1-c1cccs1,?,?,-51,?,-
Cc1ccc2nc(-c3ccc(Cl)cc3)c(Cc3ccccn3)n2c1,.,-,-,-,.
Cc1cc(C)cc(C(=O)N(CCc2ccccc2)C2CC3CCC(C2)N3C)c1 (stereo not given),-,-,-64.9,-,-
Cc1ccccc1Nc1c(-c2ccccn2)nc2ccccn12,-,.,-,?,-
CCN1C(=O)[C@@H]2[C@H](C1=O)[C@@H]1C(=O)Nc3ccccc3C(=O)N1[C@@H]2c1cccc(Cl)c1,-,-,-,-,-
COc1cc(C(=O)NC2CCN(C)CC2)ccc1Nc1ncc2c(n1)N(CCc1ccccc1)CCC(=O)N2C,-,-,-,-,.
CN1CCN(c2nc(-c3cccs3)nc3ccccc23)CC1,-,.,-59.0,?,-
COc1ccc(CN(C)CC(=O)Nc2ccccc2C(=O)NC2CC2)cc1F,-,-,-,?,-
Cn1cc(/C=C(\C#N)C(=O)Nc2ccccc2O)c2ccccc21,-,-,-62,?,-
Cc1ccc2c(n1)Oc1ccc(C(C)C(=O)OCC(=O)N(C)C)cc1C2 (stereo not given),.,-,.,-,.
CCOc1ccc2nc(NC(=O)c3ccccn3)sc2c1,-,25µM,-98,?,-
COc1cccc(NC(=O)n2ncc3c(C)cccc32)c1,-,-,-,-,-
O=[N+]([O-])c1cc(/C=N/NC(=S)Nc2ccccc2Cl)ccc1Cl,-,-,-86,-,-
Cc1cccc2cc(CN(CCCN(C)C)C(=S)NCCc3ccccc3)c(=O)[nH]c12,-,-,-51,-,-
COCOc1cc(O)c(C(=O)/C=C/c2ccccc2)c(OCOC)c1,-,-,-103,?,.
Cc1ccc(S(=O)(=O)N2C[C@H]3n4c(=O)ccc(=O)n4C[C@H](OC(=O)NCc4ccco4)[C@@]3(O)C2)cc1,-,-,-54,-,.
Cc1ccc(/C=C/C(O)=C2/C(=O)N(C)C3(C)CC2c2ccccc2O3)cc1 (stereo not given),-,?,-87,?,-
SMILES,USP1-UAF1 inh,ATXN2 expr inh,IL-1B inflam inh,S2 tox,USP2a block
CCc1ccccc1NC(=O)N1CCCn2nc(C)cc21,-,.,.,.,.
CC(=O)Nc1cc(-c2ccc(C(=O)N3CCOCC3)cc2)cn2c(-c3ccc(S(C)(=O)=O)cc3)cnc12,.,-,-,-,.
Cc1cc(Cl)ccc1OCC(=O)Nc1cccc(S(=O)(=O)NC2=NCCCCC2)c1,-,-,-71,-,-
Cc1cc(/C=C2\SC(=S)N(C)C2=O)c(C)n1-c1ccccc1O,?,-,-84,?,.
CCCN1CCc2c(sc(NC(=O)C3CCN(S(=O)(=O)c4cccs4)CC3)c2C(N)=O)C1,-,-,-62,-,-
CCCOc1ccc(CSc2nc3ccccc3[nH]2)cc1,-,-,-56,?,-
COc1ccc(-c2nc3ccc(Cl)cn3c2NC2CCCCC2)cc1SC1CCCCC1,?,-,-58,-,-
CCN(CC)CCCC(C)NC(=O)c1cc(=O)c2ccccc2o1 (stereo not given),-,-,-,-,-
CC(S)C(=O)NCC(=O)O (stereo not given),.,-,.,-,.
C=CCn1c2ccccc2c2nnc(SCCCn3c(=O)[nH]c4ccccc43)nc21,-,?,-79,.,-
NNC(=O)/C(=N/Nc1ccccc1)S(=O)(=O)c1ccc(Cl)cc1,-,14.1µM,-,?,-
CCOc1ccc(/C=N/NC(=O)c2cc3c(OC)cccc3[nH]2)cc1,-,?,?,?,-
O=C(NCc1ccc(F)cc1)C1CCCN(S(=O)(=O)c2ccc(Br)s2)C1 (stereo not given),-,-,-53,?,-
O=C1C(c2ccc(F)cc2)N(CCc2ccccc2)C(=O)CN1C1CCCCC1 (stereo not given),-,-,.,-,.
C/C(=C(/OCCOc1ccc(Cl)cc1)c1ccc(Cl)cc1Cl)n1ccnc1,.,-,.,-,.
COC(=O)c1ccc(N2CCN(C(C)=O)CC2)c(NC(=O)COc2ccccc2C)c1,-,-,-,-,-
CCC(OC(=O)c1ccc(S(C)(=O)=O)c([N+](=O)[O-])c1)C(=O)NC1C2CC3CC(C2)CC1C3 (stereo not given),.,?,.,6.3µM,.
Cc1c(C(=O)N(C)Cc2cccc3ncccc23)cnn1-c1nccc(-c2ccccc2F)n1,.,.,.,-,.
CC(C)C[C@@H](CN1CCC[C@@H]1CN1C(=S)NC[C@@H]1Cc1ccc(O)cc1)N1C[C@H](Cc2ccc(O)cc2)N(CC2CCCCCC2)C1=S,.,?,-82,?,.
O=C(NCc1ccccc1Cl)c1ccc2sc([C@H]3C[C@H](O)[C@@H](CO)O3)nc2c1,.,-,-,-,.
COC(=O)CSc1nc(N)c(C#N)c(-c2ccc(O)cc2)c1C#N,-,-,-70.0,-,-
COC(=O)c1ccc(/C=C/C(=O)c2cccc(OC)c2)cc1,?,-,-101.4,-,-
Cc1cc(C)c(NC(=O)Cn2nnc(-c3nc(-c4ccccc4)no3)c2N)c(C)c1,-,-,.,-,.
COc1ccc(C(=O)CN2C(=O)c3ccccc3S2(=O)=O)cc1,-,0.501µM,-,-,-
CCOC(=O)Cc1csc(NC(=O)Cn2c(=O)oc3ccccc32)n1,-,-,-83.8,-,-
O=c1c(Cc2ccc(Cl)cc2Cl)c(O)ccn1CC(F)(F)F,-,-,-,-,-
N#C/C(=C\c1ccc(-c2ccc(Br)cc2)o1)C(=O)NCCc1c[nH]c2ccccc12,-,-[11.3 µM],-61,?,-
Cc1ccc(C(=O)Nc2ccc(SC(F)F)cc2)s1,-,-,-59.3,?,-

# Screening data: PubChem BioAssay, National Center for Advancing Translational Sciences (NCATS)
